A short description of experiment [1]: qHTS assay for small molecules that induce genotoxicity in human embryonic kidney cells expressing luciferase-tagged ATAD5 (AID 651632). Also: nearly all actives have a fitted effect of over 15% in size. The essentials: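 ATAD5-luc HEK293T, 2,000 cells/well; cpd or DMSO pin-transferred; 16 hr, 37C/5% CO2; Amplite 30 min RT; luminescence.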
In general terms: Quantitative high-throughput screening tests each substance at several concentrations.

Experiment [2] can be described thus: qHTS assay for small molecule agonists of the p53 signaling pathway - cell viability (AID 651633; calls by dose curve; also: nearly all actives have a fitted effect of over 30% in size; also: potency is read from the fitted curve at half-maximal effect). The essentials:
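Viability counter-read: CellTiter-Glo luminescence (30 min, room temperature) in the same p53RE-bla plates. These plates had been exposed to compounds for 16 h at 37 C.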

Experiment [3] can be described thus: qHTS assay for small molecules that induce genotoxicity in human embryonic kidney cells expressing luciferase-tagged ATAD5 - cell viability (AID 651634; calls by dose curve; also: nearly all actives have a fitted effect of over 25% in size; also: potency is read from the fitted curve at half-maximal effect). The essentials: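 Fluorescence from CellTiter-Fluor, reporting protease activity within live cells, served as the viability read-out. HEK293T cells carrying luciferase-tagged ATAD5 had been treated with compound for 15.5 hr at 37C.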

Experiment [4] can be described thus: qHTS assay to test for compound auto fluorescence at 590 nm (red) in HepG2 cells (AID 720674). An outline of the steps: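 We screened compounds on adherent HepG2 cells, incubating them for an hour at 37 C in 5% CO2 before reading emission at 590 nm under 540 nm excitation; values reflect equivalence to Rose Bengal sodium fluorescence.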
Experiment [5] can be described thus: qHTS assay to test for compound auto fluorescence at 535 nm (green) in HepG2 cells (AID 720675).
Experiment [6] is described as follows: qHTS assay to test for compound auto fluorescence at 460 nm (blue) in HEK293 cells (AID 720678). The essentials:
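Intrinsic compound fluorescence is recorded in live HEK293 cultures after overnight incubation at 37C, 5% CO2, using excitation 405 nm and emission 460 nm. Values are referenced to triamterene.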

Experiment [7] can be described thus: qHTS assay to test for compound auto fluorescence at 590 nm (red) in HEK293 cells (AID 720679). An outline of the steps:
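Red autofluorescence, HEK293 cells: 2,000 cells/well; attach 4-5 hr 37C; add 23 nL cpd or DMSO; incubate o/n 37C 5% CO2; read Ex540/Em590; Rose Bengal sodium reference.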

Experiment [8] can be described thus: qHTS assay to test for compound auto fluorescence at 535 nm (green) in HEK293 cells (AID 720680).
Experiment [9] in a line: qHTS assay to test for compound auto fluorescence at 460 nm (blue) in HEK293 cell free culture (AID 720681). The essentials:
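Blue fluorescence (Ex 405/Em 460 nm, triamterene-equivalent) was read immediately after pin transfer of compound or DMSO into medium (DMEM, 10% FBS) without cells.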

Experiment [10] can be described thus: qHTS assay to test for compound auto fluorescence at 535 nm (green) in HEK293 cell free culture (AID 720682). An outline of the steps: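 Intrinsic compound fluorescence is measured in culture medium containing 10% FBS, with excitation at 485 nm and detection at 535 nm, referenced to fluorescein.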
A short description of experiment [11]: qHTS assay to test for compound auto fluorescence at 590 nm (red) in HEK293 cell free culture (AID 720683). The essentials:
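Red-channel autofluorescence of compounds in culture medium (DMEM, 10% FBS), no cells, measured at 540/590 nm. Rose Bengal sodium is the reference fluorophore for equivalence.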

Experiment [12] in a line: qHTS assay to test for compound auto fluorescence at 590 nm (red) in HepG2 cell free culture (AID 720684). An outline of the steps:
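Plate contents were MEM with 10% FBS plus test compound or DMSO, no cells. Fluorescence was recorded with 540 nm excitation and 590 nm emission.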

Experiment [13] in a line: qHTS assay to test for compound auto fluorescence at 460 nm (blue) in HepG2 cell free culture (AID 720685). The essentials:
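Compound (23 nL) or DMSO pinned into cell-free MEM with 10% FBS; blue fluorescence read at 405/460 nm excitation/emission, expressed as auto-fluorescence equivalency to triamterene.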

The nature of experiment [14]: qHTS assay to test for compound auto fluorescence at 535 nm (green) in HepG2 cell free culture (AID 720686).
A short description of experiment [15]: qHTS assay to test for compound auto fluorescence at 460 nm (blue) in HepG2 cells (AID 720687). The essentials:
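Blue-channel autofluorescence (Ex/Em 405/460 nm, triamterene-equivalent) was measured after 1 hr compound exposure at 37 C, 5% CO2. Cells were HepG2, plated overnight at 37 C in MEM plus 10% FBS.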

Experiment [16] in a line: qHTS assay for small molecule disruptors of the mitochondrial membrane potential (AID 720635). Also: potency is read from the fitted curve at half-maximal effect. An outline of the steps:
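Mitochondrial membrane potential tracked with Mito-MPS dye, red aggregates (ex 540/em 590 nm) against green monomers (ex 490/em 535 nm). Compound treatment 1 hr at 37C, dye 30 min in HepG2.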

In experiment [17] the target is Glucocorticoid receptor (Homo sapiens) (UniProt P04150). The experiment is described as follows: qHTS assay to identify small molecule agonists of the glucocorticoid receptor (GR) signaling pathway (AID 720691; active = well fitted activation curve with a large enough effect in the signal ratio in the repeat runs, not every such curve was filed as active; the % refers to the signal ratio). The essentials:
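Fluorescence intensity from LiveBLAzer B/G FRET substrate (2 h, room temperature) reports beta-lactamase expression driven by the glucocorticoid response element in GR-bla HeLa cells after 18 h compound exposure at 37 C.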

Experiment [18] has the same target. Briefly: qHTS assay to identify small molecule antagonists of the glucocorticoid receptor (GR) signaling pathway (AID 720692; active = well fitted inhibition curve with a large enough effect in the signal ratio in the repeat runs, not every such curve was filed as active; the % refers to the signal ratio; also: potency is read from the fitted curve at half-maximal effect). An outline of the steps:
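HeLa GR-bla cells; cmpd + dex 5 nM final, 18 h 37 C; LiveBLAzer B/G FRET substrate 2 h RT; fluorescence intensity read. Antagonist mode, qHTS.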

A short description of experiment [19]: qHTS assay for small molecule disruptors of the mitochondrial membrane potential - cell viability (AID 720634; calls by dose curve;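 also: human HepG2 liver cancer cells; series mostly up to about 83 µM; nearly all actives have a fitted effect of over 20% in size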). An outline of the steps: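 Cells: HepG2, 2,000/well, attached overnight. Compound 1 hr, 37 C/5% CO2. +m-MPI dye, +CellTiter-Glo 30 min RT. Readout: luminescence (ATP).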

Records with an inconclusive call do not appear. The source holds several records for some structures; these can differ, active in one and inactive in another. The source made the active and inactive calls. Unless noted, calls follow the shape of the dose curve; as a rule, active = well fitted curve in the direction sought with a large enough effect in the repeat runs; inconclusive = weak or mixed curves; inactive = no such curve, though single readings can be large; an effect the other way counts as inactive or inconclusive.

Glucocorticoid receptor (Homo sapiens), sequence (P04150 whole entry, looked up): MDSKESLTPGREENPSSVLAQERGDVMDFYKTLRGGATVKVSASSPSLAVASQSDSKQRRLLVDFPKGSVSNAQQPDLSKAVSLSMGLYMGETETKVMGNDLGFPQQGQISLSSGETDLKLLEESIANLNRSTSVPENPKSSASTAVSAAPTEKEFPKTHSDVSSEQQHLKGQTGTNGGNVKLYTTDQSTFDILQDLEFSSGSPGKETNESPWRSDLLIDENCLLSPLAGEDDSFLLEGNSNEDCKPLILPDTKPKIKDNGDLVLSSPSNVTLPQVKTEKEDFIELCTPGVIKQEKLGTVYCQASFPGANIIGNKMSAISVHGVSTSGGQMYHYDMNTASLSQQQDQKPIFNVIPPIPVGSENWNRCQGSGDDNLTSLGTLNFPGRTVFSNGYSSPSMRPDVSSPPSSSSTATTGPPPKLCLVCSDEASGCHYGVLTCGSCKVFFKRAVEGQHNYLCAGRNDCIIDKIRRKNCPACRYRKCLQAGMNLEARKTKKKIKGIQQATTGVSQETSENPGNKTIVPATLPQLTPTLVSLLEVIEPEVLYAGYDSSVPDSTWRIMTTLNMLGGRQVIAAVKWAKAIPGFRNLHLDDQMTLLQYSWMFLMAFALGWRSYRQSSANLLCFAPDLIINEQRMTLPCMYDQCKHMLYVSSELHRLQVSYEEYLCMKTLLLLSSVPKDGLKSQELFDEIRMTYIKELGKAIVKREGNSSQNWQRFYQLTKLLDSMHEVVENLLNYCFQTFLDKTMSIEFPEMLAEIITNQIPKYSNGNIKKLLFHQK

In the case of `Clc1sc(Cl)c(Cl)c1Cl`, the Potency result in experiment [1], in experiment [2], in experiment [3], in experiment [4], in experiment [5] and in experiment [6] was “inactive” each time. Also, the Potency result in [7], in [8], in experiment [9], in experiment [10], in experiment [11] and in experiment [12] was “inactive” in each case. Besides, the Potency result in experiment [13], in [14] and in [15] was “inactive” throughout.
Turning to `Cc1c(C)c2c(c(C)c1O)CC[C@@](C)(CCC[C@H](C)CCC[C@H](C)CCCC(C)C)O2`, the Potency result in [1], in experiment [2], in experiment [3], in [16], in experiment [4] and in experiment [5] was “inactive” throughout. Also, the Potency entry in [6], in [7], in experiment [8], in [9], in experiment [10] and in experiment [11] was “inactive” throughout. In addition, the Potency entry in experiment [12], in [13], in [14], in [15] and in [17] was “inactive” in each case.
`Cc1c(C)c([N+](=O)[O-])c(C(C)(C)C)c([N+](=O)[O-])c1C`: the Potency result in experiment [1], in experiment [2], in experiment [3], in experiment [4], in experiment [5] and in experiment [6] was “inactive” each time. In addition, the Potency entry in experiment [7], in [8], in [9], in [10], in experiment [11] and in experiment [12] was “inactive” each time. The Potency result in experiment [14] and in experiment [15] was “inactive” throughout. Also, the Potency in [16] was 30.6 µM (active).
Take `Cc1cc(C(C#N)c2ccc(Cl)cc2)c(Cl)cc1NC(=O)c1cc(I)cc(I)c1O` (configuration not stated): the Potency result in [1], in experiment [4], in experiment [5], in experiment [6], in experiment [7] and in experiment [9] was “inactive” each time. Further, the Potency entry in experiment [10], in experiment [11], in experiment [12], in [13], in [14] and in experiment [15] was “inactive” in each case. For the same compound, the Potency result in experiment [17] was “inactive”. The Potency in experiment [2] was 3.35 µM (active); in experiment [16], 2.37 µM (active).
For the compound `Cc1c(F)c(N2CCNC(C)C2)cc2c1c(=O)c(C(=O)O)cn2C1CC1` (configuration not stated), the Potency entry in [1], in experiment [2], in experiment [3], in experiment [4], in experiment [5] and in experiment [6] was “inactive” throughout. Further, the Potency result in experiment [7], in experiment [8], in experiment [9], in [10], in experiment [11] and in [12] was “inactive” throughout. Also, the Potency result in experiment [13], in [14], in experiment [15], in experiment [17] and in experiment [18] was “inactive” throughout.
`CCCC(=O)OCCc1ccccc1`: the Potency entry in experiment [1], in experiment [2], in experiment [19], in experiment [16], in [4] and in experiment [5] was “inactive” in each case. The Potency result in experiment [6], in experiment [7], in [8], in experiment [9], in experiment [10] and in experiment [11] was “inactive” in each case. The Potency entry in experiment [12], in [13], in experiment [14], in experiment [15] and in experiment [17] was “inactive” throughout.
In the case of `CCN(CC)C(=O)c1cc(S(=O)(=O)Cc2ccccc2)c(N2CCC(c3ccccc3)CC2)cc1N(CC)CCN(C)C`, the Potency entry in experiment [1], in experiment [4], in experiment [5], in [7], in [8] and in experiment [9] was “inactive” throughout. Further, the Potency entry in experiment [10], in [11], in experiment [12], in experiment [13], in experiment [14] and in experiment [15] was “inactive” each time. Besides, the Potency entry in experiment [17] is “inactive”. Besides, the Potency is 29.8 µM (active) in [2]; 29.8 µM (active) in experiment [3]; 21.3 µM (active) and inactive in experiment [18].

Values taken from PubChem BioAssay (Tox21).
